Screens (PubChem)
Vif inh: blocks HIV Vif function; hit rate 0.35% among 340,000; inhibition, % at 7.49 µM; AID 602346; HEK293T cells, Vif self-association by quenched fluorescence, imaging, 24 h; in the data active means inhibition above about 50%, passing the limit was not always enough; inconclusive means no clear call, values can overlap the other calls; inactive means below about 31%
Wnt bcat act: Wnt/beta-catenin pathway activation. Wnt/beta-catenin reporter cell assay, activator, plate reader. activation, % at 9.35 µM. hit rate 1.2% among 300,000. AID 743398; in the data active means activation above about 30%, passing the limit was not always enough; inconclusive means no clear call, values can overlap the other calls;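 further: 0% = neutral control wells and 100% = positive control wells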
Glyco luc inh: N-linked glycosylation inhibition; reporter increase, % at 12.5 µM; D54 ERlucT glycosylation luciferase reporter, 24 h; percent of 100 nM tunicamycin response; hit rate 0.23% among 360,000;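 active means mean luciferase reporter signal, scaled so untreated is 0 and the glycosylation-blocking control 100, at or above a set limit in every replicate; inconclusive means mean reaches the limit but not every replicate does; inactive means mean below the limit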;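 further: luciferase carries N-glycosylation sites so blocking glycosylation raises the light; 0% = median of neutral control wells and 100% = median of 100 nM tunicamycin wells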
MITF act: activators of MITF-driven TRPM1 promoter activity in SK-MEL-5 cells | SK-MEL-5 TRPM1-promoter luciferase, 24 h; % of positive control, neutral wells = 0 | activation, % at 12.5 µM | hit rate 0.75% among 300,000 | AID 588334;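 active means mean activation of at least 80% with every replicate also reaching 80%; inconclusive means mean reaches 80% but some replicate falls short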;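 further: 0% = neutral control wells and 100% = parthenolide positive control wells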
esBAF inh: inhibitors of esBAF chromatin remodeling in mouse ES cells; Bmi1-luciferase knock-in reporter, 24 h; 100% = twice the neutral-well signal; reporter increase, % at 12.5 µM; hit rate 2% among 350,000; in the data active means activation above about 40%; inconclusive means no clear call, values can overlap the other calls;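 further: 0% = median of the plate's neutral control wells and 100% = double that signal; a rise in the Bmi1 reporter signal indicates esBAF inhibition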
PfHsp90 set2: inhibits growth of yeast expressing Plasmodium falciparum Hsp90. S. cerevisiae expressing PfHsp90, BacTiter-Glo ATP, 48 h; yeast lacking PDR1 and PDR3 efflux regulators. inhibition, % at 9.4 µM. hit rate 0.32% among 310,000. AID 504621;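 active means every replicate shows inhibition above about 80%, whatever the replicate mean, limit read from the data; inconclusive means mean inhibition reaches the set limit but some replicate falls short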;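 further: 0% = DMSO neutral controls and 100% = 20 µM radicicol positive controls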
Numbers without * were called inactive; ? = inconclusive; / = not tested or not shown. Only some compounds are listed: those with a hit (about 3% of all), similar ones and a draw of the others.

SMILES	Vif inh	Wnt bcat act	Glyco luc inh	MITF act	esBAF inh	PfHsp90 set2
CC(=O)N1c2c(cc(Br)cc2S(=O)(=O)N2CCOCC2)CC1C (stereo not drawn)	63*	/	2	-14	-2	11
CCOC(=O)c1ccc(N2C(=O)C=CC2=O)cc1	1	/	0	/	-4	130*
COc1cc(NC(=O)c2ccc([N+](=O)[O-])o2)ccc1NC(=O)c1cccs1	-3	-5	14	-88	-19	-50
COc1ccccc1Cc1nc(-c2ccc(Br)o2)no1	2	25	-2	15	37	47
CC(=O)N(C)C[C@H]1[C@@H](c2ccc(-c3ccccc3F)cc2)[C@@H](CO)N1C(C)=O	/	/	/	/	-5	/
O=C(Nc1nc(-c2ccccc2)cs1)c1cccc([N+](=O)[O-])c1	-18	/	3	25	61*	/
COc1ccc(/C=C(/C#N)C(=O)Nc2cccc([N+](=O)[O-])c2)cc1C(=O)O	-5	0	1	1	-8	-11
Cc1cc(C)nc(NC(=O)C(c2ccccc2)c2ccccc2)n1	/	-1	0	-6	-10	-5
CC(C)c1nnc(NC(=O)CSc2nnc(NC(=O)c3c(F)cccc3F)s2)s1	11	3	0	4	14	-4
CCOC(=O)c1oc2ccccc2c1NC(=O)c1cccc(OC)c1	-4	-6	1	25	-10	2
CCCN1C(=O)c2ccc(C(=O)NC3=NCCS3)cc2C1=O	12	/	1	1	20	-3
Cc1cc(C(C)(C)C)ccc1NC(=O)CC(C)(C)CC(=O)O	-5	17	1	/	/	13
O=C(Nc1nccs1)c1ccc(-c2ccc(F)cc2)o1	7	37*	-1	142*	/	-9
CN(C)/N=C/C=C1\CCC/C(=C\c2ccc(F)c(F)c2)C1=O	3	0	32*	1	/	23
CCC(=O)N/C(N)=N/c1nc(C)c2cc(OC)ccc2n1	13	/	1	68	55*	-7
Cc1cccc(-c2nc(C#N)c(N3CCCCCC3)o2)c1	8	/	-2	66	73*	1
CCn1c2ccccc2c2cc(NC(=O)COC(=O)c3ccccc3O)ccc21	-1	0	8	-5	/	-22
CC(=O)Nc1cccc(OCCCNC(=O)c2ccc(F)cc2)c1	3	14	-3	14	5	12
Cc1cc(-c2nnc(SCc3ccccn3)o2)no1	1	16	-1	13	15	4
c1ccc(-c2ccc(-c3ccccc3)[nH]2)cc1	10	0	-7	46	72*	-28
CCc1ccc(-c2csc(NC(=O)C3=COCCO3)n2)cc1	-3	?	1	82*	75*	-9
Clc1ccc(CSc2snnc2-c2ccccc2)c(Cl)c1	-21	38*	-2	/	?	/
CN(C)CC/C=C1/c2ccccc2CS(=O)(=O)c2ccccc21	85*	0	3	1	8	-17
O=C1C2=C(CCCC2)C(=O)N1c1cccc(OCCBr)c1	-4	-7	5	3	/	-65
O=C(Cc1ccc(Br)cc1)N1CCN(c2ccccc2O)CC1	-9	11	-1	61	50*	5
SMILES	Vif inh	Wnt bcat act	Glyco luc inh	MITF act	esBAF inh	PfHsp90 set2
CCOC(=O)Cc1csc(NC(=O)c2cnc3sc(C)cn3c2=O)n1	-9	3	1	62	47*	4
COc1ccc2cc(-c3ccn[nH]3)ccc2c1	-16	35*	-8	35	-23	-31
O=C(N/N=C/c1ccccc1OCc1ccccc1Cl)c1cccnc1	0	-2	0	-3	8	3
CC(C)NC(=O)c1cc(-c2ccc(Br)cc2)on1	-5	/	-8	111*	32	5
Clc1ccc(SCc2nc3ccccc3[nH]2)cc1	-14	/	-2	119*	36	-9
CC(=O)Nc1ccc(NC(=O)N2CCOCC2)cc1	-2	-1	2	/	-1	/
C#CCOCCOCCOCCNc1nc(N2CCN(C(=O)CCCCCCCCCCNC(=O)Cn3cc(CCCCCN)nn3)CC2)nc(N2CCN(C(=O)CCCCCCCCCCNC(=O)[C@H]([C@@H](C)CC)n3cc(CCCCN=C(N)N)nn3)CC2)n1	104*	/	-8	-74	5	26
CC(=NNC(=S)Nc1ccccc1Cl)c1ccccn1	-6	-13	-11	-46	/	99*
COc1cccc(/C=C2\C(=O)N(c3cccc(C)c3)C(=O)c3ccccc32)c1	2	-4	2	-14	/	-58
COc1cccc(/C=C2\SC(N3CCCC(C)C3)=NC2=O)c1OC (stereo not drawn)	-6	3	-5	65	73*	-30
Cn1cnc(S(=O)(=O)N2CCCC(c3cc(C(=O)Nc4ccc(F)c(Cl)c4)no3)C2)c1 (stereo not drawn)	-10	0	-5	/	53*	/
COc1cccc(-c2nc(-c3cccs3)no2)c1	5	-1	-17	13	-53	-63
CNC(=O)c1ccc(-c2nc(-c3ccccc3)cs2)cc1	-7	10	3	74	52*	-11
O=C(COC(=O)COc1ccccc1[N+](=O)[O-])Nc1ccc2c(c1)OCO2	-2	2	-1	-5	2	-7
O=C(N/N=C/c1ccc(OCc2ccc(F)cc2)cc1)c1ccccc1	1	1	-2	42	/	-28
COc1cc(-c2noc(C)c2-c2ccc3[nH]ccc3c2)cc(OC)c1OC	?	/	48*	-29	-19	-7
COC(=O)CN1C(=S)N(c2ccc(OC)cc2)C(=O)/C1=C/c1cccs1	21	/	3	-11	/	7
CCCOc1ccc2c3c(c(=O)oc2c1)CCCC3	-1	/	0	32	48*	3
N#CCc1nc2n(n1)Cc1ccccc1-2	9	/	1	7	-5	-7
Cc1ccc(NC(=O)c2oc3ccccc3c2NC(=O)C2CCCO2)cc1C (stereo not drawn)	-16	47*	-2	104*	/	22
COc1cc(OC)c(C(=O)NCC(c2cccs2)N(C)C)cc1OC (stereo not drawn)	5	/	-6	14	/	/
N/C(=N\OC(=O)c1cc(Cl)ccc1Cl)c1cccnc1	30	/	0	/	52*	-27
O=C(Nn1c(SCc2cccc([N+](=O)[O-])c2)nc2ccccc2c1=O)c1ccccc1	23	43*	-3	25	/	-9
COc1cccc(C(=O)Nc2ccc3c(c2)OC[C@@H](C)N(CCc2ccccc2)C[C@H](C)[C@H](OC)CN(C)C3=O)c1	/	/	/	/	1	/
CCn1nc(C(=O)N2CCN(Cc3nc4ccccc4s3)CC2)c2ccccc2c1=O	1	-2	-4	35	53*	-3
O=C(O)c1ccc(N/N=C/c2ccc(-c3cc(Cl)ccc3Cl)o2)cc1	-4	1	-5	58	/	-39
Nc1nc(COc2ccc3ccccc3c2)cs1	-3	/	-1	104*	59*	2
Cc1ccc2c(Cl)c(C(=O)Nc3ccc4c(c3)OCO4)sc2c1	-6	/	0	99*	/	8
Cc1nc(NC(=O)c2ccccc2)sc1-c1csc(N)n1	4	?	-1	-2	53*	-27
COc1ccccc1OCc1cc(C(=O)N2CCCC(OCc3cccnc3)C2)no1 (stereo not drawn)	-4	20	-3	61	/	-10
